Sampled rows, rich in hits. Any-hit rate of the full collection: about 21%.
Pf growth 96h = inhibits malaria parasite growth, 96 h. P. falciparum luciferase reporter growth, 96 h. Potency, µM (titrated, usually from 28.7 µM), for the others: top-dose activity change, negative = inhibition, actives largely listed as inhibitors. 6.9% of 320,000 active. AID 504834; further: potency means the concentration at half of the fitted maximal effect; on the % scale 0 is the no-effect control and ±100 the full control effect
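96 h incubation, 37 C, 5% CO2, of luciferase-reporter P. falciparum-infected RBCs (2% hematocrit, 0.05% parasitemia final) with test compounds; endpoint luminescence.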
Shiga toxin inh = blocks Shiga toxin action in Vero cells | Vero cells, Shiga toxin protein synthesis inhibition reporter | inhibition, % at 38.7 µM | 9.2% of 290,000 active | AID 2315; in the data active means inhibition mostly above about 28%, no sharp cut-off; inactive means mostly below about 43%; further: 0% is about no effect
HCV inhibitor = inhibitors of hepatitis C virus infection; Huh7.5.1 HCVcc-Cre infection, luciferase reporter, 44 h; Potency, µM (top dose mostly 41.8 µM), for the others: at the top dose activity change, negative = inhibition, usual class: inhibitors; 3.4% of 340,000 active; AID 651820; further: potency means the concentration at half of the fitted maximal effect; on the % scale 0 is the no-effect control and ±100 the full control effect
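Reporter virus HCVcc-Cre (~0.5 moi) infects cells exposed to compound; seeding density 1,000 cells/well with 4 h settling beforehand. Luminescence, 15 sec read, taken 44 h post-infection following a 15 min RT substrate incubation.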
Pf growth 48h = inhibits P. falciparum growth in the first generation, 48 h; 5.9% of 310,000 active; P. falciparum luciferase growth in erythrocytes, 48 h; Potency, µM (top dose mostly 28.7 µM), inactives show at the highest dose activity change, negative = inhibition, hits mostly inhibitors; further: potency means the concentration at half of the fitted maximal effect; on the % scale 0 is the no-effect control and ±100 the full control effect
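Read-out is firefly luciferase luminescence from an integrated reporter in P. falciparum, so falling signal marks reduced parasite growth. Infected erythrocytes were at 2% hematocrit and 0.1% parasitemia (final) in Albumax-supplemented RPMI 1640.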
CHX counter = affects cycloheximide protein synthesis inhibition readout, counter-screen; 12% of 300,000 active; max response, %; cell reporter, cycloheximide protein synthesis inhibition counterscreen; AID 2314; in the data active means max response mostly above about 13%, no sharp cut-off; inactive means mostly below about 14%; further: read at 38.3 µM for the half of the compounds with a filed dose; 0% is about no effect
HCMV inh = human cytomegalovirus inhibition. HFF cells, HCMV-luciferase reporter, 72 h; hits give low values. activity change, negative = inhibition, % at 57.5 µM. 4.5% of 410,000 active; in the data active means activity change below about -60%; inconclusive means no clear call, values can overlap the other calls; inactive means above about -39%; further: on the % scale 0 is the no-effect control and ±100 the full control effect
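HFF cells seeded 16 h at 37C, treated with compounds, infected with luciferase-reporter HCMV at MOI 1 PFU/cell; luciferase read at 72 h post infection, normalized to buffer-only and Salinomycin controls.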
The depositor's hits bear a star; i = inactive; ? = inconclusive; · = no result given; + = active, no number; [ ] = dose if it differs, or a comment. Unless noted, the call rests on the fitted dose curve; in most records, active means well fitted inhibition curve with a large enough effect; inconclusive means small, poorly fitted or top-dose-only effect, or another doubt; inactive means no such curve, though single readings can be large or run the other way.

SMILES	Pf growth 96h	Shiga toxin inh	HCV inhibitor	Pf growth 48h	CHX counter	HCMV inh
CCN(C(=O)c1cc(S(=O)(=O)N2CCOCC2)cn1C)c1ccc(OC)cc1	·	·	·	·	·	-66.9*
CC(=O)N1CCc2cc(NC(=O)C3(C)CCN3Cc3ccccc3OC(F)F)ccc21 (centres undefined)	·	·	·	·	·	-61.0*
CCCCCOc1ccc(C(=O)OC(C)C(=O)NCc2ccco2)cc1 (centres undefined)	13.1µM*	27.2	?	?	14.8	10.6
CC(C)Cn1c2ccccc2c2cc(C(=O)O)ccc21	55.4%	10.7	0.2%	·	-4.1	39.1
CC(C)(C)C(=O)NC(c1ccccc1)c1c(O)ccc2ccccc12 (centres undefined)	?	-9.7	?	4.65µM*	-2.0	?
Cc1ccc(OCC(=O)Nc2ccc(F)cc2)cc1C	-16.0%	46.2*	2.8%	14.5%	38.6*	-28.5
CC(C)Oc1ccc(C(=O)NNC(=O)c2ccccc2C(=O)O)cc1	77.7%	30.4	-0.3%	22.6%	17.4*	-12.9
Cc1cc2cc(OCc3ccccc3)ccc2n1C	?	31.0*	11.4%	160.1%	24.8*	70.6
Cc1c(/C(Cc2ccccc2)=N/O)c2ccccc2n1C	10.4µM*	-9.0	0.3%	?	-3.3	8.5
CC(=O)c1ccc(NC(=O)c2ccc(NC(=O)c3ccco3)cc2)cc1	?	-14.8	?	-29.9%	-2.9	·
c1ccc(-n2ncc3c(NCc4ccc5c(c4)OCO5)ncnc32)cc1	?	41.7*	-15.8%	-1.1%	19.8*	17.7
CCC1CCCCN1CC(O)Cn1c2ccccc2n2c(=O)cc(C)c(C#N)c12 (centres undefined)	4.65µM*	-12.2	?	?	-4.8	-37.0
Cc1ccc(NC(=O)c2ccc(S(=O)(=O)C(F)F)cc2)c(C)c1	-5.2%	+	0.6%	25.0%	27.8*	-14.1
CCN(CC)c1ccc(NC(=O)C2CCCN(S(=O)(=O)c3ccc4c(c3)oc(=O)n4C)C2)c(C)c1 (centres undefined)	·	·	·	·	·	-23.5
CCCN1CCN(C(=O)c2ccc3nc(CC)c(CC)nc3c2)CC1	444.0%	-8.0	0.5%	35.5%	-6.1	7.7
O=C(CCC1CCCCC1)NCCN1C2=NC[C@H](Cc3ccc(O)cc3)N2C[C@H]1Cc1ccc(O)cc1	?	-10.3	17.8%	?	3.4	?
Cc1cc(C)c(-n2nnnc2SC(C)C)c(C)c1	?	-5.4	9.1%	-11.4%	-2.4	-33.0
COc1ccccc1N1CCN(c2ncc3c(n2)CCN(Cc2ccc(C)s2)C3)CC1	·	·	·	·	·	-7.0
COc1ccc(N2CC(C(=O)NCCC3=CCCCC3)CC2=O)c(OC)c1 (centres undefined)	14.9%	·	?	-0.9%	·	-16.0
CC(=O)N1c2ccc(F)c(F)c2C[C@H]1C	49.3%	·	7.2%	8.5%	·	6.0
CCc1c(C)c(C#N)c2nc3ccccc3n2c1NCCN(C)C	-11.4%	-11.4	?	9.28µM*	-1.7	-4.8
O=C(Nc1nc(-c2cccc3ccccc23)cs1)c1ccc2c(c1)S(=O)(=O)c1ccccc1C2=O	30.0%	61.9*	?	66.2%	21.4*	6.6
COc1ccc(N2CCN(c3nc4cc(C)ccc4cc3C=O)CC2)cc1	20.4%	2.4	11.2µM*	-10.6%	-8.9	-24.9
CCOCc1cnc(C)nc1NCC(=O)c1c(C)[nH]c2cc(C)ccc12	0.294µM*	16.5	-13.0%	0.828µM*	-1.1	-100.6*
CC(C)CN(C(=O)COC(=O)C12CC3CC(CC(C3)C1)C2)c1c(N)n(Cc2ccccc2)c(=O)[nH]c1=O	0.131µM*	·	15.8µM*	1.17µM*	·	-84.1*
SMILES	Pf growth 96h	Shiga toxin inh	HCV inhibitor	Pf growth 48h	CHX counter	HCMV inh
CC(=O)[C@@H]1[C@@H](C)N(Cc2ccccc2)C(=O)N[C@H]1c1cccc(C(F)(F)F)c1	36.8%	-3.0	?	?	-3.0	-28.6
Nn1c(SCC(=O)NNC(=O)c2ccccc2)nnc1-c1ccccc1F	20.0%	·	8.3%	?	·	-11.9
CC(C)C(NC(=O)c1ccccc1F)C(=O)NCCc1ccccn1 (centres undefined)	-2.2%	33.8	16.0%	4.6%	-1.9	1.3
COc1ccc(/C=C/C(=O)NCC2COc3ccccc3O2)c(OC)c1 (centres undefined)	?	46.3*	-29.6%	-5.5%	20.3*	4.5
COc1ccc(-n2cc(-c3ccccc3)c3c(SC(C)C(C)=O)ncnc32)cc1 (centres undefined)	·	·	·	·	·	0.3
CCCCCCSc1nsc(NC(C)=O)n1	5.0%	58.7*	-8.6%	121.9%	30.1*	28.3
O=S(=O)(Nc1ccc2c3c(cccc13)CC2)c1ccc(F)cc1	97.7%	-5.8	-6.8%	35.9%	15.8	-61.1*
C/C(=N\Nc1ccc(F)cc1F)c1ccc(N2CCOCC2)cc1	75.5%	16.0	?	41.1%	23.7*	117.6
CCCC(=O)NC(=S)c1c(C)n(C)n(-c2ccccc2)c1=O	-2.1%	-4.7	5.4%	0.0%	-1.8	35.1
Clc1ccc(-n2nnc(-c3cccnc3Cl)n2)cc1Cl	91.0%	53.7*	15.2%	369.5%	34.9*	34.1
Cc1cc(N2CCN(c3ncccn3)CC2)nc2c(C)cccc12	?	-6.8	?	?	1.6	·
c1ccc(CSc2ncnc3c2cnn3-c2ccccc2)cc1	-4.9%	-6.1	1.9%	65.4%	1.1	?
COc1cc(-c2cc(=O)c3ccccc3o2)ccc1O	99.6%	61.3*	-21.4%	54.3%	37.2*	96.4
CCC(C)c1ccc(NC(=O)CC(C)=O)cc1 (centres undefined)	8.1%	13.9	1.2%	·	20.6*	51.5
CCN(CC)c1cc2c(cc1F)c(=O)c(S(=O)(=O)c1ccc(C)cc1)cn2Cc1ccc(F)cc1	·	·	·	·	·	3.2
Cc1ccc(Cl)cc1N1CCN(C(=O)CNC(=O)c2ccc(Br)o2)CC1	?	·	?	?	·	-10.8
COc1cc2c(cc1NC(=O)c1ccncc1)oc1ccccc12	169.6%	36.3	?	·	15.3	·
CCCCNCc1cc(OCC)c(OCC)cc1Br	17.5%	3.2	?	-17.9%	-8.7	-16.4
Cc1ccc(-n2c(O)c(/C=C/C=Nc3ccccc3)c(=O)[nH]c2=O)cc1	8.4%	-5.8	41.2%	?	-6.5	2.7
O=S(=O)(NC1c2cccc3cccc(c23)C1N1CCNCC1)c1ccccc1 (centres undefined)	2.6%	-11.0	?	?	1.5	21.0
NC(=O)c1ccccc1NC(=O)CN1CCN(Cc2ccc(Cl)cc2Cl)CC1	27.2%	-10.1	?	?	-5.0	?
COc1cc2cc(CN(C(=O)NC3CCCCC3)C3CCCC3)c(=O)[nH]c2cc1OC	?	-13.4	16.0%	11.7µM*	1.8	-27.3
COc1ccc(C(=S)N2CCOCC2)cc1OC(=O)c1cc(OC)c(OC)c(OC)c1	0.0%	15.3	-15.3%	-14.7%	7.8	16.9
CCS(=O)(=O)N1CC2(CN(C(=O)Cc3ccccn3)[C@@H](CO)c3[nH]c4cc(OC)ccc4c32)C1	·	·	·	·	·	2.0
